Bioassay records deposited in PubChem by National Center for Advancing Translational Sciences (NCATS).
In the library only some 2% were active in any assay of this set; here they are far more common.
PKM2 activator = increases activity of human pyruvate kinase M2 | purified PKM2, Kinase-Glo ATP luminescence, activation; response scale: 0% is enzyme alone, no compound | Potency, µM (series often up to 57.5 µM), for inactives: at the top dose activation, actives largely listed as activators | P14618 | 260,000 tested, 0.34% active; note: potency is the fitted concentration of half-maximal effect; % is set by controls: 0 for no effect and ±100 for the full control effect; nearly all actives have a fitted effect of over 55% in size
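hPK-M2, >95% pure; 0.1 mM ADP / 0.5 mM PEP final; imidazole pH7.2 buffer w/ 7 mM MgCl2, 50 mM KCl; 1 h RT; Kinase-Glo lum. Intermediate enzyme activity for dual inhibitor/activator qHTS.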
IL2 activator = IL-2 activation; IL-2 activation reporter assay, cell-based qHTS; stimulated with anti-CD3/CD4/CD28 beads; in transgenic mouse T cells; 360,000 tested, 0.065% active; AID 652025; activation, % (series mostly up to about 46 µM); in the data active = activation above about 50%; inconclusive = mostly about 30% to 49%; note: 0% is about no effect
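Readout is EGFP and DsRed signal by fluorescent plate cytometry after 18 h at 37 degrees C. Transgenic mouse T cells (750/well) received compound for 60 min before bead stimulation (anti-CD3, anti-CD4, anti-CD28); memory T cells served as non-tolerant control.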
ClpP mod = qHTS Assay for Activators of ClpP; ATP-dependent Clp protease proteolytic subunit (Bacillus subtilis (strain 168)), P80244; 340,000 tested, 1.9% active; purified B. subtilis ClpP, FRET peptide cleavage, 20 min; AID 651965, 2013; Potency, µM (top dose mostly 57.5 µM), without a hit: at the top dose activity change, negative = active; active = well fitted falling curve with a large enough effect; inconclusive = small, poorly fitted or top-dose-only effect; inactive = no such curve, though single readings can be large or run the other way; note: potency is the fitted concentration of half-maximal effect; the source files actives as falling curves though it sought activators and does not explain the sign; nearly all actives have a fitted effect of over 65% in size
Target sequence (P80244 whole entry, looked up): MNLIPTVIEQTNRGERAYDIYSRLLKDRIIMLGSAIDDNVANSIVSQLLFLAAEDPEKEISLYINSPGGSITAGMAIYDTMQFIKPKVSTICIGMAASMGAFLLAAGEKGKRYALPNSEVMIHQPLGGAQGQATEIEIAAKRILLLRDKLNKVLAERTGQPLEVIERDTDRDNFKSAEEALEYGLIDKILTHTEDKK
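ClpP 10 microg/mL final, pH 8 Tris/KCl buffer with BSA, glycerol, Tween-20; compound pinned in; FRET-FV substrate; RT 20 min; Ex320/Em430; ΔFRET vs ADEP 5.8 microM, DMSO, no enzyme.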
NPSR antag = blocks cAMP signaling of the human neuropeptide S receptor. AID 1461. 220,000 tested, 1% active. Potency, µM (top dose mostly 38.3 µM), inactives show top-dose activity change, negative = inhibition, actives largely listed as inhibitors. Q6W5P4. CHO-NPSR cells, cAMP TR-FRET, antagonist mode; note: potency is the fitted concentration of half-maximal effect; % is set by controls: 0 for no effect and ±100 for the full control effect; nearly all actives have a fitted effect of over 50% in size
Target sequence (Q6W5P4 whole entry, looked up): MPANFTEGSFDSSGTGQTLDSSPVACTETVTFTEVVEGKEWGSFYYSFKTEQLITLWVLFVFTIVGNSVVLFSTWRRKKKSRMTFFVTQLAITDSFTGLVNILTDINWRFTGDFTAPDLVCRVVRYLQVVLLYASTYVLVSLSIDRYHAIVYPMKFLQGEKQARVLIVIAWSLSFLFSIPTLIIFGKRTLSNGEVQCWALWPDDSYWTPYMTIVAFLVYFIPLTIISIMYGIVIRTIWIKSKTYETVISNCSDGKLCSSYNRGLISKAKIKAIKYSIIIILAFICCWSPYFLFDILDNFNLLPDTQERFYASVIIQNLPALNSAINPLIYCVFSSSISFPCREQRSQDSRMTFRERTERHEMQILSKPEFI
An asterisk follows results filed as active; u = inconclusive; x = not tested or not shown; [ ] = dose if it differs, or a comment. Unless noted, calls come from the whole dose curve; as a rule, active = well fitted curve in the direction sought with a large enough effect; inconclusive = small, poorly fitted or top-dose-only effect, or another doubt; inactive = no such curve, though single readings can be large; an effect the other way counts as inactive or inconclusive.

SMILES | PKM2 activator | IL2 activator | ClpP mod | NPSR antag
CCOC(=O)c1cc(C#N)c(NCc2ccccc2)nc1C | -3.6% | -1.2 | 31.6µM* | -8.8%[46.1 µM]
COC(=O)c1cc(=O)nc2sc(-c3cccs3)nn12 | -1.3% | 1.3 | 317.9% | -4.1%[46.1 µM]
C(=N\NC1=Nc2cccc3cccc1c23)/c1ccccc1 | -5.1% | 267.9* | -2.0% | -5.4%
CC(C)(C)c1csc(NC(=O)c2ccccc2O)n1 | -6.2% | 0.8 | -2.0% | x
C=CCn1c(N)c(C(=O)NCC2CCCO2)c2nc3ccccc3nc21 (stereo unspecified) | 14.1% | -2.8 | 8.91µM* | 12.9%[46.1 µM]
COc1ccc(-n2cnnc2SCC(=O)N(C)c2ccccc2)cc1 | -8.8% | 1.0 | x | x
CC(CC(=O)Nc1ccncc1)c1ccccc1 (stereo unspecified) | 5.9% | -0.3 | -2.8% | 0.4%[46.1 µM]
O=C(Nc1ccc2c(c1)OCCO2)C(c1cc2ccccc2o1)N1CCN(c2ccc(F)cc2)CC1 (stereo unspecified) | x | -0.2 | -18.7% | x
COc1cccc2c(=O)cc(C)n(CC(=O)Nc3ccccc3C)c12 | 1.3% | -1.1 | 12.6µM* | 4.4%[46.1 µM]
CCCn1cc2c(c1-c1cccc(C)c1)c(=O)n(C)c(=O)n2C | 4.5% | -0.2 | 14.1µM* | -4.5%[46.1 µM]
CCOC(=O)c1c(NC(=O)Nc2ccccc2)sc(C)c1C | 1.8% | -3.4 | 20µM* | u
Cc1nc2ccc(S(=O)(=O)CCC(=O)Nc3ccc(C(C)C)cc3)cc2s1 | x | x | 0.3% | x
C#CCCCCCCC#CCN(C)C | 5.4% | 0.3 | 31.6µM* | 5.7%
O=C(O)c1cc(NCc2ccc(F)cc2)ccc1N1CCOCC1 | 6.7% | 1.1 | 31.6µM* | -7.5%[46.1 µM]
Nc1c(C(=O)Nc2ccccc2F)sc2nc(-c3cccnc3)ccc12 | -2.6% | 1.0 | 0.2% | -9.6%
Cc1cccc(NC(=O)CCC(=O)c2cccs2)n1 | x | 0.3 | 3.55µM* | x
COc1ccc(-c2noc(N3CCCC(C(=O)Nc4cc(F)ccc4F)C3)n2)cc1 (stereo unspecified) | 1.5% | -0.4 | 0.0% | x
CCOc1ccc2nc(N/C(N)=N/C(=S)Nc3ccc(C)c(C)c3)nc(C)c2c1 | -2.6% | -0.3 | 25.1µM* | 2.0%
CC(=O)N1CCN(CC(=O)Nc2cc([N+](=O)[O-])ccc2Cl)CC1 | -0.8% | 2.8 | x | 3.6%
CCn1cc(C(=O)Nc2ccc(C(=O)N3CCCC3)cc2)c(=O)c2ccc(C)nc21 | -5.8% | x | x | 6.0%[46.1 µM]
O=C(c1cc(COc2ccc(F)cc2Cl)on1)N1CC2C[C@@H]3CC1C[C@H](C2)C3 | x | -0.7 | -2.4% | x
CCC(=O)OCC(=O)Nc1cc([N+](=O)[O-])ccc1Cl | -1.7% | -3.5 | -2.7% | 3.1%
O=[N+]([O-])c1ccc(-c2nc(-c3ccc(F)cc3)c(-c3ccncc3)[nH]2)cc1 | x | x | x | 7.94µM*
COc1cccc(C2CC(c3cccs3)=NN2C(=O)CSc2nc3ccccc3o2)c1OC (stereo unspecified) | 0.3% | -3.2 | 8.91µM* | -21.7%[46.1 µM]
Cc1c(C(=O)NCCS(=O)(=O)N2CCN(c3ccccc3F)CC2)cccc1[N+](=O)[O-] | -0.8% | -2.2 | 2.9% | x
SMILES | PKM2 activator | IL2 activator | ClpP mod | NPSR antag
COCCOCCn1c(/C=C/c2ccccc2)nc2ccccc21 | -32.3% | -0.5 | x | -29.3%
CCCNC(=O)Cc1c(O)c2ccccc2[nH]c1=O | -4.0% | 0.7 | u | -7.2%[46.1 µM]
CC(=O)N1c2ccc(S(=O)(=O)N3CCCC(C(=O)Nc4ccc(F)cc4)C3)cc2CC1C (stereo unspecified) | -1.5% | -2.2 | -4.3% | x
O=C(COc1ccccc1)NC1CCS(=O)(=O)C1 (stereo unspecified) | -0.3% | 0.3 | -3.3% | 6.0%
S=C1NC(c2ccccc2)N2C(=S)NC(c3ccccc3)N12 (stereo unspecified) | -47.2% | -3.4 | -1.6% | 0.8%[46.1 µM]
O=C(CN1CCc2ccccc2C1)Nc1ccccc1C(F)(F)F | 1.4% | 0.0 | 31.6µM* | x
O=C(N/N=C/c1ccc(F)c(F)c1)c1cc2c(s1)-c1ccccc1CC2 | -3.8% | 2.9 | 31.6µM* | 16.4%[46.1 µM]
CCCNCC(=O)Nc1cccc(S(=O)(=O)NC2=NCCCCC2)c1 | x | 0.6 | -2.9% | x
Clc1ccccc1Cn1nnc2c(NCC3CC3)ncnc21 | 8.91µM* | -1.5 | -1.6% | 0.1%[46.1 µM]
c1ccc(CNc2nc(-c3cccnc3)cs2)cc1 | 1.6% | 0.3 | x | 8.1%
CCOc1ccc(N2CC(C(=O)N3CCN(c4ccccn4)CC3)CC2=O)cc1 (stereo unspecified) | x | -1.6 | 20µM* | x
CCCOc1ccc(N2C(=O)CC(N3CCN(c4ccc([N+](=O)[O-])cc4)CC3)C2=O)cc1 (stereo unspecified) | 7.9% | 0.3 | x | x
COc1ccc2oc(C(=O)OCC(=O)Nc3ccc(NC(C)=O)cc3)c(C)c2c1 | x | -5.4 | 25.1µM* | x
O=S(=O)(NCCNc1nccc(C(F)(F)F)n1)c1ccccc1 | 17.8µM* | -0.9 | 1.1% | -5.3%
COC(=O)c1ccc2nc(NC(=O)C(C)(C)C)sc2c1 | 1.0% | -5.2 | x | -1.9%
COC(=O)C1CCN(C(=O)COC(=O)Cc2c[nH]c3ccccc23)CC1 | 8.2% | -0.4 | 31.6µM* | 5.1%[46.1 µM]
CCn1c(SCC(=O)NCC2CCCO2)nnc1-c1ccc(S(=O)(=O)N2CCN(C)CC2)cc1 (stereo unspecified) | 0.6% | 0.3 | x | 2.4%
CC(NC(=O)c1ccccc1O)c1ccccc1 (stereo unspecified) | 4.4% | -2.1 | 15.8µM* | 2.4%[46.1 µM]
Cc1ccc(-c2nc(C#N)c(NCCc3ccccn3)o2)cc1 | 22.1% | 0.8 | u | -11.4%[46.1 µM]
C[C@H]1Cc2c(COc3ccccc3)nc3c(c2CO1)CN(S(=O)(=O)c1ccc(C#N)cc1)CC3 | -4.7%[11.5 µM] | x | x | x
O=C(COc1ccc(/C=N/NC(=O)c2cc3ccccc3o2)cc1Br)Nc1ccccc1 | -17.6% | 0.5 | -25.3% | 10µM*
CCNC(=O)c1ccc(CSc2nc3cccnc3n2Cc2ccc(OC)cc2)cc1 | x | x | 3.7% | x
COc1ccc(C2=NN(S(C)(=O)=O)C(c3cn(-c4ccccc4)nc3-c3cccs3)C2)cc1 (stereo unspecified) | x | x | 14.1µM* | x
COC(=O)c1c(NC(=O)CSc2nnc3ccccn23)sc2c1CCC2 | -5.8% | -2.7 | 28.2µM* | 16.6%
Cc1ccccc1-c1nnc(SCCOc2ccc3c(C)cc(=O)oc3c2)o1 | -1.0% | -0.4 | 25.1µM* | -1.3%[46.1 µM]
CCCn1c2c(c(O)c(C(=O)Nc3ccc(OC)cc3)c1=O)CCCC2 | -1.8% | -0.4 | 28.2µM* | -13.3%[46.1 µM]
CC(O)Cn1ccccc1=N (stereo unspecified) | 0.8% | -0.3 | 15.8µM* | 2.6%[46.1 µM]
COc1cc(-c2cc(-c3nnco3)c3ccccc3n2)cc(OC)c1OC | x | -1.4 | 12.6µM* | -2.2%
Cc1ccc(NC(=O)Nc2ccc3c(c2)N(C)C(=O)c2ccccc2S3)c(C)c1 | x | x | 2.5% | x
COc1ccc2cc3cc(C(=O)NCc4ccc5c(c4)OCO5)oc3nc2c1 | -2.6% | 0.1 | 14.1µM* | u
